An excerpt weighted towards active compounds, which were near 1.3% of everything screened.
eLon inh: inhibitors of E. coli Lon protease, primary screen, biochemical, fluorescence polarization; 360,000 tested, 0.42% active; inhibition, % at 7.94 µM; purified E. coli Lon protease; in the data active = inhibition above about 13%, passing the limit was not always enough;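 note: 0% = enzyme with probe and DMSO and 100% = no enzyme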
PKA-R2B act: activators of PKA-R2B holoenzyme, primary screen, biochemical, fluorescence polarization, Cy5-IP20, human; 340,000 tested, 0.079% active; activation, % at 11.4 µM; cAMP-dependent protein kinase catalytic subunit beta (Homo sapiens) + cAMP-dependent …; PKA-R2B holoenzyme dissociation; R2B truncated from residue 108, S112A mutant; 0% DMSO only, 100% 113 µM cGMP;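 active = activation above a cutoff set at the mean over all compounds plus 3 SD, cut at about 18% in these data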;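 note: higher means more holoenzyme dissociation and a rise in polarization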
Target sequence (P31323 whole entry, looked up, other chains not shown, the tested form may be a part): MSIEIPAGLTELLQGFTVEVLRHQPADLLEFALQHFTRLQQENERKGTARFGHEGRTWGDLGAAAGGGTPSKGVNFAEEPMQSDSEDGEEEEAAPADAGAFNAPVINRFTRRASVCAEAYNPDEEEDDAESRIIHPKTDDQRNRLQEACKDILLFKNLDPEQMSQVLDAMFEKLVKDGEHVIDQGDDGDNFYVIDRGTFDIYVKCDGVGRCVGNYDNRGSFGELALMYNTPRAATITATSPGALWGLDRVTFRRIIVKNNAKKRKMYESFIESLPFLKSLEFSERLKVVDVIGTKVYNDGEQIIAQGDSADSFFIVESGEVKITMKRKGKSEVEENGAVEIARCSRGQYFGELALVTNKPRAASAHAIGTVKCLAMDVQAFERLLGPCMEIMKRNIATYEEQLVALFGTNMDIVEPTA
IDE cell inh: human IDE inhibitors in live cells, primary screen, fluorescence polarization, HEK cells, FAbetaB substrate; Insulin-degrading enzyme (Homo sapiens), P14735; FAbetaB cleavage; inhibition, % at 5.59 µM; 320,000 tested, 0.41% active; AID 434962, 2010;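 active = percent inhibition above the average of all tested compounds plus 3 SD, set per screening campaign, cut at about 16% in these data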;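 note: IDE supplied by intact live HEK cells; FP after avidin binding of uncleaved biotin substrate so inhibition keeps polarization high; 0% = DMSO wells and 100% = 60 µM reference IDE inhibitor Ii1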
PKA-R1A act: activators of PKA-R1A holoenzyme, primary screen, biochemical, fluorescence polarization, Cy5-IP20, bovine R1A, mouse PKAc. PKA-R1A dissociation; scaled: DMSO 0%, 113 µM cGMP 100%. activation, % at 11.4 µM. 340,000 tested, 0.083% active;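 active = percent activation above the mean of all tested compounds plus 3 SD, cut at about 19% in these data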;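 note: higher means more PKAc released from R1A so a rise in polarization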
IDE cell activ: human IDE activators in live cells, primary screen, fluorescence polarization, HEK cells, FAbeta-B substrate; activation, % at 5.96 µM; AID 493087, 2011; 340,000 tested, 0.073% active; FAbeta-B cleavage; 0% vehicle, 100% cell-free pure enzyme wells;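 active = activation above the mean of all tested compounds plus 3 SD, set per screening campaign, cut at about 17% in these data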
Rin1 Abl inh: inhibitors of Rin1-Abl protein binding, primary screen, biochemical, TR-FRET. Tyrosine-protein kinase ABL1 (Homo sapiens) + Ras and Rab interactor 1 (Homo sapiens), …. inhibition, % at 7.35 µM. 360,000 tested, 0.4% active. AID 588664, 2011; in the data active = inhibition above about 5%, passing the limit was not always enough
* marks the source's active call; other numbers are inactive results; . = no result given.

SMILES | eLon inh | PKA-R2B act | IDE cell inh | PKA-R1A act | IDE cell activ | Rin1 Abl inh
COc1ccccc1C(=O)NCCC(=O)N1CCN(c2ccc(C(F)(F)F)cn2)CC1 | -9 | 1 | . | -1 | -15 | -1
C1CCCCCC(=NNc2nn[nH]n2)CCCCC1 | -1 | 17 | 1 | 1 | 34* | -2
CC(C)NC(=O)CSc1nc(Cc2ccccc2)nc2ccccc12 | 1 | -3 | -1 | -7 | 4 | -3
CC(C)(C)NC(=O)CSc1nc2ccccc2n1-c1ccccc1 | -12 | 3 | 0 | 2 | 1 | 3
C=CCN1C(=O)c2ccc(C(=O)OCC(=O)N(CC)C3CCS(=O)(=O)C3)cc2C1=O (stereo unspecified) | -2 | 2 | -3 | -4 | 22* | 0
CC(OC(=O)CC1CC2CCC1C2)C(=O)Nc1cccc(S(=O)(=O)N2CCOCC2)c1 (stereo unspecified) | -4 | 6 | 7 | 6 | 18* | 1
Cc1ccc(C)n1Cc1ccc(C(=O)O)cc1 | -3 | 1 | 5 | 3 | -4 | 15*
Nc1nonc1-c1noc(-c2ccccc2Br)n1 | -3 | -5 | 2 | 2 | -4 | 4
C[n+]1c2cc(N)ccc2cc2ccc(N)cc21 | -10 | 4 | . | 5 | 39* | -192
CC(=O)Nc1ccnc(-c2cccnc2)n1 | 1 | 1 | -4 | 2 | 3 | -1
C#CCOCCOCCOCCNc1nc(N2CCN(C(=O)CCCCCCCCCCNC(=O)[C@@H](CCSC)n3cc(CCO)nn3)CC2)nc(N2CCN(C(=O)CCCCCCCCCCNC(=O)[C@H]([C@@H](C)CC)n3cc(CCCCN=C(N)N)nn3)CC2)n1 | -7 | -3 | 5 | -4 | 46* | 24*
COc1cccc(/C=N/NC(=O)NC23CC4CC(CC(C4)C2)C3)c1O | 5 | . | -4 | . | . | 8.1*
COC(=O)c1ccccc1NC(=O)CN1CCN(Cc2ccccc2)CC1 | 1 | 3 | 3 | -4 | 2 | 3
C#CCOCCOCCOCCNc1nc(N2CCN(C(=O)CCCCCCCCCCNC(=O)[C@H](CCCCN)n3cc(CCO)nn3)CC2)nc(N2CCN(C(=O)CCCCCCCCCCNC(=O)[C@@H]([C@H](C)O)n3cc(C)nn3)CC2)n1 | -10 | 2 | 6 | 1 | 12 | 9.6*
Cc1c(CCC(=O)O)c(=O)oc2cc3oc4c(c3cc12)CCCC4 | -4 | 6 | 1 | -5 | 0 | 2
